The values that follow come from PubChem BioAssay (NCATS).

A short description of assay [1]: Quantitative High-Throughput drug screen in 47 multiple myeloma cell lines against the NCATS MIPE library collection: ARP1_JJKsccF8 cell viability assay (AID 1918928; note: nearly all actives have a fitted effect of over 40% in size). The method, boiled down: (§1)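 500 cells/well; MIPE 4.0 library pinned in; 48 h, 37 °C, 5% CO2; CellTiter-Glo ATP luminescence. Controls: DMSO = 100% viability, medium only = 0%.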
Assay [2] is described as follows: Quantitative High-Throughput drug screen in 47 multiple myeloma cell lines against the NCATS MIPE library collection: ARD_JJKsccE7 cell viability assay (AID 1918929). The method, boiled down: (§2)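 Viability readout: CellTiter-Glo luminescence following 5 min room-temperature incubation with reagent. Prior exposure: 48 h, 37C, humidified 5% CO2, 500 cells per well.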

A short description of assay [3]: Quantitative High-Throughput drug screen in 47 multiple myeloma cell lines against the NCATS MIPE library collection: Karpas620_DSMZ cell viability assay (AID 1918959). Note: nearly all actives have a fitted effect of over 30% in size. The method, boiled down:
(§3)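 qHTS of the MIPE 4.0 collection: 500 myeloma cells/well, 48 h drug exposure at 37C in 5% CO2, then CellTiter-Glo for 5 min at room temperature before luminescence reading.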

Assay [4] is described as follows: Quantitative High-Throughput drug screen in 47 multiple myeloma cell lines against the NCATS MIPE library collection: KMM1_JCRB cell viability assay (AID 1918960). Note: nearly all actives have a fitted effect of over 30% in size. The method, boiled down:
as §1

Assay [5] is described as follows: Quantitative High-Throughput drug screen in 47 multiple myeloma cell lines against the NCATS MIPE library collection: KHM11_PLB cell viability assay (AID 1918962). Note: nearly all actives have a fitted effect of over 35% in size. The method, boiled down:
as §3

Assay [6] is described as follows: Quantitative High-Throughput drug screen in 47 multiple myeloma cell lines against the NCATS MIPE library collection: JIM3_ECACC cell viability assay (AID 1918963; note: nearly all actives have a fitted effect of over 35% in size). The method, boiled down: as §3
The nature of assay [7]: Quantitative High-Throughput drug screen in 47 multiple myeloma cell lines against the NCATS MIPE library collection: JIM1_ECACC cell viability assay (AID 1918964). The method, boiled down:
as §2

A short description of assay [8]: Quantitative High-Throughput drug screen in 47 multiple myeloma cell lines against the NCATS MIPE library collection: INA6_PLB cell viability assay (AID 1918965; note: nearly all actives have a fitted effect of over 55% in size). The method, boiled down: (§4)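 Luminescent ATP measurement with CellTiter-Glo gives viability, scaled between DMSO-only wells (100%) and media-only wells (0%). Cells, 500 per well, faced library compounds for 48 hours at 37C.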

Assay [9] is described as follows: Quantitative High-Throughput drug screen in 47 multiple myeloma cell lines against the NCATS MIPE library collection: JJN3_DSMZ cell viability assay (AID 1918966; note: nearly all actives have a fitted effect of over 50% in size). The method, boiled down:
as §2

Assay [10] can be described thus: Quantitative High-Throughput drug screen in 47 multiple myeloma cell lines against the NCATS MIPE library collection: Karpas417_ECACC cell viability assay (AID 1918961). The note with it: Karpas417 myeloma viability, CellTiter-Glo ATP luminescence, 48 h; viability (% of DMSO): at 45.8 µM (top of the series) unless noted. The method, boiled down:
as §4
(In general: Cellular ATP, detected with luciferase, serves as a proxy for viable cell number.)

Results filed as inconclusive are left out. The source made the active and inactive calls. Calls come from the whole dose curve; as a rule, active = well fitted curve in the direction sought with a large enough effect; inconclusive = small, poorly fitted or top-dose-only effect, or another doubt; inactive = no such curve, though single readings can be large; an effect the other way counts as inactive or inconclusive.
Potency is the fitted concentration of half-maximal effect.

`CC(C)C[C@H](NC(=O)[C@@H](O)[C@H](N)Cc1ccccc1)C(=O)O`: the Potency in assay [1] is 16600 nM (active); in assay [5] it was 20900 nM (active); in [6], 18700 nM (active); in [8], 20900 nM (active). Moreover, the Potency entry in assay [2], in [3], in assay [4] and in [7] was “inactive” in each case.
Consider `NC(=O)c1cnccn1`, for which the Potency entry in [1], in assay [2], in [3], in assay [4], in [6] and in assay [7] was “inactive” each time. The Potency result in assay [8] and in assay [9] was “inactive” throughout.
Consider `CS(=O)(=O)c1ccc(C(=O)Nc2ccc(Cl)c(-c3ccccn3)c2)c(Cl)c1`, for which the Potency entry in assay [1], in assay [2], in assay [3], in assay [4], in assay [7] and in assay [9] was “inactive” in each case. In addition, the Potency in [8] is 4180 nM (active).
`C[C@]1(c2nc3c(C(N)=O)cccc3[nH]2)CCCN1`: the Potency entry in assay [1], in assay [2], in assay [3] and in assay [4] was “inactive” throughout. For the same molecule, in assay [5], the Potency is 18700 nM (active).
As to `CCCC(CCC)C(=O)O`, the Potency entry in assay [1], in assay [2], in assay [3], in assay [4], in assay [5] and in assay [7] was “inactive” in each case. Besides, the Potency entry in assay [8] is “inactive”.
For `CC1(C)Cc2c(-c3ccccc3)c(-c3ccc(Cl)cc3)c(CC(=O)O)n2C1`, the Potency in assay [1] was 23500 nM (active); in [3], 6620 nM (active); in [4], 2350 nM (active); in [9] it was 20900 nM (active). The Potency entry in assay [2] was “inactive”.
Regarding `O=C(O)CCc1ccc(NCc2cccc(Oc3ccccc3)c2)cc1`, the Potency result in assay [1], in assay [2], in assay [3], in assay [4], in [10] and in [6] was “inactive” in each case. Further, in assay [8], the Potency entry was “inactive”.
`O=C1CCC(N2C(=O)c3ccccc3C2=O)C(=O)N1` (centres undefined): the Potency in assay [1] is 66.2 nM (active). The Potency result in assay [2], in assay [3], in [4], in [5], in [6] and in assay [7] was “inactive” each time. For the same molecule, the Potency entry in [8] is “inactive”.
Regarding `O=C(C=Cc1ccc(/C=C/C(=O)Nc2ccc(C3=NCCN3)cc2)cc1)Nc1ccc(C2=NCCN2)cc1`, the Potency result in assay [1], in assay [2], in assay [3], in assay [4] and in assay [6] was “inactive” in each case.
`CCN(c1ccccc1)c1cc(NC)[n+](C)c(C)n1`: the Potency in assay [1] is 23500 nM (active); in [2], 13200 nM (active); in [5], 235 nM (active). The Potency result in [3], in assay [4], in [6], in [7] and in assay [8] was “inactive” in each case.
For `Nc1ccc(S(=O)(=O)Nc2ccnn2-c2ccccc2)cc1`, the Potency entry in [1], in assay [2], in [3], in assay [4], in assay [10] and in assay [5] was “inactive” in each case. The Potency entry in assay [6] and in assay [9] was “inactive” throughout.
Consider `Nc1nc2[nH]cc(CCc3ccc(C(=O)N[C@@H](CCC(=O)O)C(=O)O)cc3)c2c(=O)[nH]1`, for which the Potency is 418 nM (active) in assay [1]; 469 nM (active) in assay [2]; 590 nM (active) in [4]; 833 nM (active) in [6]; 743 nM (active) in [8]; 9350 nM (active) in assay [9]. Moreover, in [3], the Potency entry was “inactive”.
With `COc1ccc([C@@H]2CC(=O)c3c(O)cc(O[C@@H]4O[C@H](CO[C@@H]5O[C@@H](C)[C@H](O)[C@@H](O)[C@@H]5O)[C@@H](O)[C@H](O)[C@@H]4O)cc3O2)cc1O`, the Potency result in assay [1], in assay [2], in [3], in assay [4], in [10] and in assay [5] was “inactive” each time. The Potency entry in assay [6], in [7] and in assay [8] was “inactive” in each case.
As to `COc1ccc(C2=N[C@H](c3ccc(Cl)cc3)[C@H](c3ccc(Cl)cc3)N2C(=O)N2CCNC(=O)C2)c(OC(C)C)c1`, the Potency was 16600 nM (active) in assay [1] and 18700 nM (active) in assay [6]. In addition, the Potency entry in assay [2], in assay [3] and in assay [4] was “inactive” in each case.
Regarding `CCn1cc(C(=O)O)c(=O)c2cc(F)c(N3CCNC(C)C3)c(F)c21` (centres undefined), the Potency entry in assay [1], in assay [2], in assay [3], in [4], in assay [5] and in [6] was “inactive” throughout. Further, the Potency result in [7] and in assay [8] was “inactive” throughout.
As for `COc1nc(-c2ccc3c(c2)OCO3)n(-c2ccc(NC(=O)CSc3ccccc3)cc2)n1`, the Potency entry in assay [1], in assay [2], in [3], in [4], in assay [10] and in [5] was “inactive” throughout. Also, the Potency entry in assay [6], in assay [7] and in assay [8] was “inactive” each time.
Take `c1ccc([C@H]2CN3CCSC3=N2)cc1`: the Potency result in assay [1], in assay [2], in assay [3], in [4] and in [6] was “inactive” in each case.
Regarding `COc1ccc(-c2ccc3c(N4CCOCC4)nc(N4C[C@@H](C)O[C@@H](C)C4)nc3n2)cc1CO`, the Potency was 264 nM (active) in assay [1]; 1320 nM (active) in assay [2]; 1050 nM (active) in [3]; 209 nM (active) in assay [4]; 148 nM (active) in [10]; 93.5 nM (active) in [5]. Moreover, the Potency in [7] was 33.2 nM (active); in assay [8], 5900 nM (active); in assay [9], 1870 nM (active).
With `NC[C@H](O)c1ccc(O)c(O)c1`, the Potency result in assay [1], in assay [2], in assay [3], in assay [4], in assay [5] and in [6] was “inactive” in each case. In addition, the Potency result in assay [7] is “inactive”. The Potency in assay [9] was 4180 nM (active).
For `Cn1cnc2c(F)c(Nc3ccc(Br)cc3Cl)c(C(=O)NOCCO)cc21`, the Potency result in assay [1] is “inactive”. For the same molecule, the Potency in [2] was 743 nM (active); in [3], 235 nM (active); in assay [4], 5260 nM (active); in [10], 264 nM (active); in assay [5], 46.9 nM (active); in assay [6], 1660 nM (active). Moreover, in [8], the Potency is 526 nM (active).
